# From PubChem BioAssay AID540276 (National Center for Advancing Translational Sciences (NCATS), 2011)
# Several values for one entry are separate records, joined by “and”; a condition that tells them apart may be missing. Equal values may be shown once. Screen size: about 300,000 compounds; about 5,400 (1.8%) were called active. Inconclusive results (about 28%) are left out. The sample holds actives, similar compounds and a random draw of the others, so the mix is not that of the screen. Unmarked numbers belong to inactive results. Calls come from the whole dose curve; tested in HEK293 cells.
# Assay: qHTS for inhibitors of binding or entry into cells for Marburg Virus
# Settings: Marburg virus pseudotyped entry inhibition, cell reporter; series mostly up to 37.8 µM; activity change, negative = inhibition: at the top concentration
# % is set by controls: 0 for no effect and ±100 for the full control effect; potency is the fitted concentration of half-maximal effect.
SMILES,"activity change, negative = inhibition",Potency
Cc1cccnc1CC(C)NC(=O)c1cc(COc2cncc(Cl)c2)on1 (configuration not stated),-5.56% [at 46.1 µM],–
O=C(NCCN1CCOCC1)c1cc(-c2cccs2)nc2ccccc12,-10.3%,–
COc1cccc(CNC(=O)c2ccc3c(Cl)c4c(nc3c2)CCCC4)c1,-21.5% [at 46.1 µM],–
COc1cc(C(=O)Nn2c(CC(C)C)nc3ccccc3c2=O)cc(OC)c1OC,-6.04%,–
COc1ccc(NC(=O)c2cccc(Cl)c2)c[n+]1[O-],5.7%,–
COc1ccc2nc(/N=C(\N)NC(=O)Nc3ccccc3)nc(C)c2c1,-30.2%,–
COC1=CC(=O)OC(C)(c2ccccc2)C1 (configuration not stated),2.7% [at 46.1 µM],–
Cc1ccc(-c2noc(CCC(N)=O)n2)cc1,7.01%,–
Cc1cccc(N(Cc2ccccc2)C(=O)c2cc(S(=O)(=O)N3CCOCC3)ccc2F)c1,-20.3% [at 46.1 µM],–
CCN(CCCNC(=O)CSc1cc(=O)n(C)c2cc(Cl)ccc12)c1cccc(C)c1,-7.94% [at 46.1 µM],–
COc1ccc(C(=O)CSc2nnc(-c3ccco3)o2)cc1,13.7% [at 46.1 µM],–
CCOc1ccc(NC(=O)CN(C)C(=O)c2cccc(S(=O)(=O)N3CCCC3)c2)cc1OCC,-1.71% [at 46.1 µM],–
O=C(NCc1cccnc1)c1cn(-c2ccccc2)nc1-c1cccs1,-14.5%,–
COc1cccc(/C=N\NC(=O)C2=NNC(=O)C2C)c1O (configuration not stated),-25.7%,–
Cc1cc(S(=O)(=O)N2CCOCC2)ccc1OCC(=O)N1CCOCC1,1.56% [at 46.1 µM],–
CCn1c(SCC(=O)NC2CCCC2)nnc1-c1ccoc1C,1.25% [at 46.1 µM],–
CC(=O)c1ccc(NC(=O)c2ccc3c(Cl)c4c(nc3c2)CCCC4)cc1,4.19%,–
NC(=O)Cn1cc(/C=N\NS(=O)(=O)c2ccccc2)c2ccccc21,-7.13% [at 46.1 µM],–
COc1ccccc1C1C2=C(COC2=O)Nc2cc3c(cc21)OCO3 (configuration not stated),5.47%,–
Cc1cccc(C(=O)OC(C)C(=O)NC2CCCc3ccccc32)c1O (configuration not stated),1.02% [at 46.1 µM],–
CSc1nc2ccc(C)cc2c(=O)n1-c1cccnc1,0.18% [at 46.1 µM],–
Cc1ccccc1CCNC(=O)C1CCC(=O)N(Cc2ccc(Cl)cc2)C1 (configuration not stated),0.744%,–
CC1CN(CCOc2ccccc2[N+](=O)[O-])CC(C)O1 (configuration not stated),-16.6% [at 46.1 µM],–
COc1ccc(Oc2c(Cl)cnn(-c3ccccc3)c2=O)cc1,–,10 µM (active)
CCOc1ccc(C2c3[nH]c4ccccc4c3CCN2Cc2cccn2-c2ncccn2)cc1 (configuration not stated),–,3.16 µM (active)
O=C(Nc1c[nH]c(=O)[nH]c1=O)OCc1ccccc1,27.8% [at 46.1 µM],–

SMILES,"activity change, negative = inhibition",Potency
COc1ccc(NC(=O)CN2C(=O)C(c3ccccc3)=NC23CCCCCC3)cc1OC,-21.6%,–
COc1cccc(C(=O)NNC(=O)c2cccc(F)c2)c1,6.02%,–
Cc1nnc(NC(=O)C(c2ccccc2)c2ccccc2)s1,0.601% [at 46.1 µM],–
Cc1cccc(C)c1Nc1nnc(SCC(=O)Nc2sccc2C#N)s1,-34.2%,–
C=CCNC(=O)C1CC2c3ccccc3C1c1ccccc12 (configuration not stated),1.85%,–
CC(C)OC(=O)c1ccc(NCc2cc(O)ccc2O)cc1Cl,–,2.24 µM (active)
C/C(CC(=O)Nc1ccc(C)cc1C)=N\NC(=O)C(C)C,24.7% [at 46.1 µM],–
CCOC(=O)c1cn(CC(=O)Nc2ccc(C(C)C)cc2)nn1,0.84%,–
CCC(C)(NC(=O)c1ccccn1)C(=O)NC1CCCCC1 (configuration not stated),-6.35%,–
CCOc1ccc(S(=O)(=O)Nc2ccc(S(=O)(=O)Nc3cc(OC)ccc3OC)cc2)cc1,-15.2%,–
O=C(NC1=CC(=O)c2ccccc2C1=O)c1ccccc1,–,10 µM (active)
O=C(c1ccc2c(c1)N(Cc1ccc(F)cc1)C(=O)c1ccccc1S2(=O)=O)N1CCN(c2ccccn2)CC1,–,5.01 µM (active) and 3.16 µM (active)
COc1ccc(-c2csc(NC(=O)c3ccc(N4C(=O)CCC4=O)cc3)n2)cc1OC,3.07% [at 46.1 µM],–
COc1cccc(-c2nnc(NC(=O)c3ccc(S(=O)(=O)N(CC(C)C)CC(C)C)cc3)o2)c1,–,1.26 µM (active)
COCCN1C(=O)N(c2ccc(Cl)cc2)C(=O)C1CC(=O)Nc1cc(OC)cc(OC)c1 (configuration not stated),-6.26%,–
COc1ccc(-c2csc(NC(=O)COC(=O)Cc3ccc(Cl)cc3Cl)n2)cc1,-5.49%,–
CCOC(=O)C1CCCN(C(=O)C2CCN(S(=O)(=O)c3ccc(Cl)c(C(F)(F)F)c3)CC2)C1 (configuration not stated),-20.9%,–
CC(=O)C1=C(C)NC(C)=C(C(C)=O)C1c1cn(-c2ccccc2)nc1-c1cccs1,-21.3%,–
Cc1ccc2nc(SCC(=O)NC3CCCC3)[nH]c2c1,24.9% [at 46.1 µM],–
O=C(OCC(=O)N1CCN(C(=O)c2ccco2)CC1)c1c(Cl)cccc1Cl,22.8%,–
C/C=C/c1ccc(OCC(=O)OCC(=O)Nc2c(C)nn(-c3ccccc3)c2C)c(OC)c1,1.47%,–
CC(C)CN1CC(C)C(=O)N(c2ccccc2)C1=S (configuration not stated),0.536% [at 46.1 µM],–
CC(=O)OC[C@H]1O[C@H](C/C=N/OC[C@@H](O)COCc2ccco2)C=C[C@@H]1OC(C)=O,0.658% [at 14.2 µM],–
N#Cc1ccc(C(c2nnnn2CCc2ccccc2)N2CCCCCC2)cc1 (configuration not stated),–,20.6 µM (active)
CC(C)CCNC(=O)c1ccc2c(Cl)c3c(nc2c1)CCC3,–,10 µM (active)
Cc1cc(Nc2ccccc2)nc(N)n1,3%,–
